# Compound activity from PubChem BioAssay.
# MITF inh: inhibitors of human MITF. O75030. AlphaScreen MITF homodimerization, bead proximity signal. inhibition, % at 2.6 µM. 650,000 tested, 0.91% active. AID 1259374; in the data active = inhibition above about 50%;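 also: 0% = vehicle wells with protein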
# GPR151 activ: activators of human GPR151; activation, % at 11.2 µM; PathHunter beta-arrestin GPR151 cells, luminescence; Q8TDV0; 650,000 tested, 1% active; in the data active = activation above about 4.9%;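 also: 0% = median of compound wells and 100% = cells with positive control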
# TEAD-YAP block: TEAD-YAP interaction inhibition; 640,000 tested, 1.4% active; inhibition, % at 9.12 µM; HEK-TIYL cells, TEAD-Gal4/YAP UAS-luciferase luminescence; in the data active = inhibition above about 32%;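 also: 0% = median of test compound wells and 100% = reference inhibitor wells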
# FBW7 act: human FBW7 E3 ligase activation, primary screen | Q969H0 | AlphaScreen FBW7–phospho-cyclin E peptide binding, activator screen | normalized activity (activation), % at 26.1 µM | 650,000 tested, 0.13% active; in the data active = normalized activity above about 1.9%;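 also: purified mutant Fbw7 with reduced substrate affinity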
# Target sequence (Q969H0 whole entry, looked up): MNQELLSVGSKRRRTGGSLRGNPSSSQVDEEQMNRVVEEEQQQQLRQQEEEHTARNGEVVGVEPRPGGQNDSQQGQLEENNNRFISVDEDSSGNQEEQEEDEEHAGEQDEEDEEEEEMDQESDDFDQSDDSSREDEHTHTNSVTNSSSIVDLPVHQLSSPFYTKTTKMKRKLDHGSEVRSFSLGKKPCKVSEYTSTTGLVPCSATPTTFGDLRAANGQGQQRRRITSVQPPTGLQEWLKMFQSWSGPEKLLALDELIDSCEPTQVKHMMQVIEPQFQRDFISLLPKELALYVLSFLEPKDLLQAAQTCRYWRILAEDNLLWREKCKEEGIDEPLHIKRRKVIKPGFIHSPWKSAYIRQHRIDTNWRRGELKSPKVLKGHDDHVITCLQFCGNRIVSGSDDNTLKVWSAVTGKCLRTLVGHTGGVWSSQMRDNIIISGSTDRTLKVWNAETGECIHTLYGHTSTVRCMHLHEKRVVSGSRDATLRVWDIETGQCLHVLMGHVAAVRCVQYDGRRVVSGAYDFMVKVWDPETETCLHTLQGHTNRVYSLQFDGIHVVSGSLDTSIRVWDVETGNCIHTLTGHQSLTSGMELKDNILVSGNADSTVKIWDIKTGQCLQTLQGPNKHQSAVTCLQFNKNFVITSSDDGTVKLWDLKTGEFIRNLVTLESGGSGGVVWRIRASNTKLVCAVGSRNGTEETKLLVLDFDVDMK
# MITF inh conf: human MITF inhibition, confirmation | shares compounds with MITF inh | AlphaScreen MITF homodimerization, biotin/His-MITF beads | inhibition, % at 2.6 µM | 4,700 tested, 16% active;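 active = inhibition above a cutoff derived from the DMSO control wells, cut at about 28% in these data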;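 also: 0% = MITF dimer wells with DMSO only; inhibitors lower the bead chemiluminescence by keeping MITF from dimerizing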
# AS interf ctr: counter-screen: compounds optically interfering with AlphaScreen; shares compounds with MITF inh; LysRS AlphaScreen counterscreen, signal interference, triplicate; inhibition, % at 2.6 µM; 4,700 tested, 7.6% active; AID 1259376;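 active = inhibition above a cutoff derived from the DMSO control wells, cut at about 30% in these data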
# Starred values were filed as active, the others as inactive; nt = no result given. Shown are actives, neighbours in structure and some others; about 3.5% of the full set was active somewhere.
SMILES,MITF inh,GPR151 activ,TEAD-YAP block,FBW7 act,MITF inh conf,AS interf ctr
Cc1cccc(OCC(=O)N2CCN(Cc3ccncc3)CC2)c1,72.8*,-0.2,-7.7,-0.2,-2.8,2.5
COc1ccc(CN2CCN(Cc3ccccc3C)CC2)cc1Br,82.9*,0.1,1.2,-0.1,-2.3,1.6
Cc1nc2ccccc2c(=O)n1-c1cccc(Br)c1,-4.4,2.0,2.7,0.4,nt,nt
COc1ccccc1CN1CCN(Cc2ccccc2)CC1,87.9*,-0.2,-6.6,-0.1,9.1,11.1
COc1cc(OC)c(CN2CCN(C)CC2)cc1Br,62.4*,0.6,-0.2,0.0,-2.9,11.5
Cc1ccccc1CN1CCN(c2ccc(F)cc2)CC1,9.8,0.8,-1.6,0.4,nt,nt
O=C(Oc1cccc2cccnc12)c1cccc(S(=O)(=O)N2CCCCCC2)c1,-3.6,-0.8,0.9,-0.1,nt,nt
CCC(C)N1CCN(Cc2cc(OC)c(OC)cc2OC)CC1 (stereo not drawn),64.2*,-1.1,-4.9,-0.3,-0.6,2.0
CN1CCN(CCC(=O)OC2CC3CCC(C2)N3C)CC1 (stereo not drawn),8.8,1.0,4.5,0.1,nt,nt
O=C(Nc1ccc(Br)cc1C(=O)c1ccccc1)c1ccc(S(=O)(=O)N2CCCCC2)cc1,-8.1,0.5,0.7,0.0,nt,nt
O=C1NC(=O)C(=Cc2ccc([N+](=O)[O-])o2)C(=O)N1,79.1*,1.8,4.4,-1.2,nt,nt
Cc1ccc(OCC(=O)N2CCN(Cc3cccc(C)c3)CC2)cc1,51.2*,0.5,7.6,0.0,1.4,2.6
N#CC(C#N)=Cc1cc(C=C(C#N)C#N)c(O)o1,83.7*,0.6,13.7,-0.6,nt,nt
CN1CCC(N(C)c2ncnc3sc4c(c23)CCC4)CC1,28.8,0.8,-8.3,-0.1,nt,nt
CCOc1ccccc1N1CCN(Cc2cccc(OC)c2)CC1,29.0,0.2,7.3,-0.1,nt,nt
Cc1cc(C)[n+]2cc(Br)cc(Br)c2n1,-3.7,0.8,5.2,0.2,nt,nt
OCCN1CCN(Cc2ccccc2Br)CC1,35.0,-0.4,1.9,0.0,nt,nt
CSc1ccc(CN2CCN(Cc3cccc(Cl)c3)CC2)cc1,67.0*,0.0,2.1,-0.3,18.6,20.2
COc1ccc(CN2CCN(Cc3cccc(Cl)c3)CC2)cc1,82.5*,1.4,5.9,-0.1,19.4,14.2
CC(Cc1ccccc1)[n+]1cc(NC(=NCc2ccccc2)N(C)C)on1 (stereo not drawn),2.8,2.2,30.3,0.0,nt,nt
CCC(C)N1CCN(Cc2ccc(OC)c(OC)c2)CC1 (stereo not drawn),64.0*,-0.2,8.4,0.1,2.3,10.2
COc1cccc(CN2CCN(Cc3cccc(Cl)c3)CC2)c1,70.4*,-0.6,16.6,0.2,14.0,19.5
CCC(C)N1CCN(C(=O)COc2ccc(C)cc2)CC1 (stereo not drawn),54.3*,-1.2,7.6,0.1,10.0,15.7
CC(C)N1CCN(Cc2ccccc2Cl)CC1,72.6*,1.3,4.7,-0.1,-12.4,-2.5
COc1ccc(N2CCN(Cc3cccc(F)c3)CC2)cc1,43.4,-1.2,0.2,0.1,nt,nt
SMILES,MITF inh,GPR151 activ,TEAD-YAP block,FBW7 act,MITF inh conf,AS interf ctr
O=C(CN1CCCCCC1)c1ccccc1,-13.8,0.0,0.2,-0.1,nt,nt
O=C(Cn1c[n+]([N-][N+](=O)[O-])cn1)Nc1ccc(Cl)cc1Cl,8.0,-1.3,8.2,0.0,nt,nt
COc1cc(Br)c(CN2CC3CC(C2)c2cccc(=O)n2C3)cc1OC (stereo not drawn),4.7,0.8,-1.5,0.1,nt,nt
Cc1[nH]c2ccccc2c1C1CCNCC1,7.9,-1.6,-3.2,-0.1,nt,nt
COc1cccc(CN2CCN(C(=O)COc3cccc(C)c3)CC2)c1,57.3*,0.8,0.3,0.4,-4.0,3.3
CCOC(=O)c1c(CN2CCCC2)n(Cc2ccccc2)c2cc(Br)c(O)cc12,-5.5,1.1,-17.3,-0.1,nt,nt
CSc1ccc(CN2CCN(C(=O)COc3ccc(Cl)cc3)CC2)cc1,-6.5,0.9,15.3,0.0,nt,nt
COCCCn1c(N)c(C(=O)OCC(C)C)c2nc3ccccc3nc21,28.2,0.8,13.2,-0.4,nt,nt
CCC(C)N1CCN(Cc2ccc(Cl)cc2)CC1 (stereo not drawn),73.6*,-0.3,1.7,-0.1,8.5,14.2
CCc1ccc(CN2CCN(Cc3ccccc3C)CC2)cc1,65.0*,1.5,4.2,-0.2,3.1,10.9
CCN1CCN(Cc2cccc(Cl)c2)CC1,13.6,0.2,7.5,0.0,nt,nt
CC(C)NC(=O)/C=C/c1ccc(C(C)C)cc1,10.5,-0.6,-50.5,0.6,nt,nt
O=[N+]([O-])c1ccccc1CN1CCN(Cc2ccccc2Br)CC1,58.2*,-0.9,-1.4,-0.2,2.4,2.3
